Records with an inconclusive call do not appear. Unmarked numbers belong to inactive results. The call rests on the fitted dose curve.
Target: Vitamin D3 receptor (Homo sapiens) (UniProt P11473)
Experiment: qHTS assay to identify small molecule agonists of the vitamin D receptor (VDR) signaling pathway (AID 743222)
Details: HEK293T VDR-UAS-bla, beta-lactamase FRET ratio, 16 h; series mostly up to 63.5 µM; activation: at the top concentration
Description: National Center for Advancing Translational Sciences [NCATS]
NIH Chemical Genomics Center [NCGC]
U.S. Environmental Protection Agency [EPA]
National Institutes of Environmental Health Sciences [NIEHS]
National Toxicology Program [NTP]
U.S. Food and Drug Administration [FDA]
The vitamin D receptor (VDR), a member of nuclear hormone receptor superfamily, plays a critical role in calcium homeostasis and bone metabolism. It is also involved in cell differentiation and growth, and thrombogenicity.
Tox21 Assay Protocol Summary:
VDR-bla cells were dispensed at 2,000 cells/6 uL/well into black wall/clear-bottom 1536-well plates using a Multidrop Combi (Thermo Fisher Scientific, Waltham, MA) dispenser. After the assay plates were incubated at a 37C and 5% CO2 for 4 h, 23 nL of compounds dissolved in DMSO, positive controls or DMSO only was transferred to the assay plate by a Pintool station (Kalypsys, San Diego, CA). The plates were incubated at 37C and 5% CO2 for 16 h. After 1 uL of LiveBLAzerTM B/G FRET substrate was added using a Bioraptr Flying Reagent Dispenser (FRD) workstation (Beckman Coulter, Indianapolis, IN, USA), the plates were incubated at room temperature for 2 h, and fluorescence intensity was measured by an Envision plate reader (PerkinElmer, Shelton, CT).
On the % scale 0 is the no-effect control and ±100 the full control effect.

Vitamin D3 receptor (Homo sapiens), sequence (P11473 whole entry, looked up): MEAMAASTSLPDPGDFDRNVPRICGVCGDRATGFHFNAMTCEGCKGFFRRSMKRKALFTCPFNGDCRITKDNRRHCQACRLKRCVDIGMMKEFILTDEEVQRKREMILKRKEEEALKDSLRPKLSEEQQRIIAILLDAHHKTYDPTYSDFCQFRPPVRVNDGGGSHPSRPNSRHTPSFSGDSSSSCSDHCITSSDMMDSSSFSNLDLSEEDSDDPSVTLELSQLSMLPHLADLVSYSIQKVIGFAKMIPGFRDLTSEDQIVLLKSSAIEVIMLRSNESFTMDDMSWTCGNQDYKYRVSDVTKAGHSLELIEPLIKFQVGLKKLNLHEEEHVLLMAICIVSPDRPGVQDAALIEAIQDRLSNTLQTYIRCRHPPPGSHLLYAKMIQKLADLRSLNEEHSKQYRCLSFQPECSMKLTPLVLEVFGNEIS

Row | SMILES | activation
1 | CCCCCCCCO[C@@H]1O[C@H](CO)[C@@H](O)[C@H](O)[C@H]1O | -3.37%
2 | CCCCCCCC/C=C\CCCCCCCC(=O)OCC | -3.02%
3 | CC[N+]1(CC)CCC(=C(c2ccccc2)c2ccccc2)C1C (stereo not given) | 10.2%
4 | Nc1cc(C(=O)O)c(O)c(S(=O)(=O)O)c1 | -10.4%
5 | O=C(O)c1ccco1 | 0.795%
6 | CCOCC(O)COc1ccc(NC(=O)CC[S+](C)C)cc1 (stereo not given) | 1.61%
7 | CN(C)CCN(Cc1ccccc1)c1ccccn1 | -5.91%
8 | CC(C)O.CC(C)O.CCOC(=O)/C=C(\C)O.CCOC(=O)/C=C(\C)O.[Ti] | -4.01%
9 | CC1CCC(=O)C1=O (stereo not given) | -10.5% [at 81.1 µM]
10 | CC(C)(CO)[N+](=O)[O-] | 5.46%
11 | OCCN1CCN(CCCN2c3ccccc3C=Cc3ccccc32)CC1 | -8.97%
12 | NCc1ccccc1Sc1ccccc1CO | -1.41%
13 | O=C1C(O)=C(O)C(=O)C(O)=C1O | 0.206%
14 | COCCCN1CCC(NC(=O)c2cc(Cl)c(N)c3c2OCC3)CC1 | -3.4%
15 | Cc1[nH]c(C)c(Cl)c(=O)c1Cl | 12.5% [at 29.5 µM]
16 | CN1CCC(=C2c3ccccc3Sc3ccccc32)CC1 | 6.7%
17 | CN(Cc1ccc(C(C)(C)C)cc1)Cc1cccc2ccccc12 | -7.63%
18 | O=[N+]([O-])c1ccc2[nH]ncc2c1 | -0.205%
19 | CCCCC(CC)COC(=O)COc1ccc(Cl)cc1Cl (stereo not given) | -19.1% [at 81.1 µM]
20 | CC(C)(C)OCC1CO1 (stereo not given) | -1.69% [at 81.1 µM]

Row | SMILES | activation
21 | C#CCN(C)CCCOc1ccc(Cl)cc1Cl | -2.31%
22 | C=C(C)C(=O)OCC | 10.3% [at 81.1 µM]
23 | ClCCOCCOCCCl | 1.49%
24 | CCCn1cnc2c1c(=O)n(CCCCC(C)=O)c(=O)n2C | -6.29%
25 | OC[C@H]1O[C@@H](OCCc2ccc(O)cc2)[C@H](O)[C@@H](O)[C@@H]1O | 0.46%
26 | COc1ccc(C)cc1[N+](=O)[O-] | -2.51% [at 81.1 µM]
27 | COc1cc(Cl)ccc1Oc1ccc(Cl)cc1Cl | -4.16%
28 | CCOc1ccc(N=Nc2ccc(/C=C/c3ccc(N=Nc4ccc(OCC)cc4)cc3S(=O)(=O)O)c(S(=O)(=O)O)c2)cc1 | -6.83%
29 | Cc1nn(C)c(Oc2ccccc2)c1/C=N/OCc1ccc(C(=O)OC(C)(C)C)cc1 | -10.2%
30 | CCNc1cc(O)ccc1C | -10.7%
31 | CCN(CC)CCOC(=O)C(c1ccccc1)C1CCCCC1 (stereo not given) | -16%
32 | O=C(O)CC(=O)C(=O)O | 0.747% [at 81.1 µM]
33 | NCCCN1CCOCC1 | -0.14%
34 | C[C@@H]1C[C@H]2[C@@H]3CCC4=CC(=O)C=C[C@]4(C)[C@@]3(F)[C@@H](O)C[C@]2(C)[C@@]1(O)C(=O)COC(=O)c1ccncc1 | 1.47%
35 | O=C1OC(=O)C2C3C=CC(C3)C12 (stereo not given) | 0.422%
36 | CCC(C)c1cc(C(C)(C)C)c(O)c(C(C)(C)C)c1 (stereo not given) | 9.55%
37 | C[C@H]1C[C@H]2[C@@H]3CCC4=CC(=O)C=C[C@]4(C)[C@@]3(Cl)[C@@H](O)C[C@]2(C)[C@@]1(O)C(=O)CO | -10.4%
38 | O=[N+]([O-])c1cccc(S(=O)(=O)O)c1 | 5.75% [at 81.1 µM]
39 | NCC(=O)O | 6.57% [at 29.5 µM]
40 | CC(C)Nc1ccc(NC(C)C)c2c1C(=O)c1ccccc1C2=O | 1.76%

From PubChem BioAssay (Tox21)
